Test results reported in PubChem BioAssay (NCI).
Several values for one entry are separate records, joined by “and”; a condition that tells them apart may be missing. Equal values may be shown once. This is part of a sample that, as a whole, favours compounds with a hit. Of some 83,000 tested, about 20% had one in any assay.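 Results are percent growth after 48 hours of single-concentration exposure. 100 means growth as in untreated cells, lower positive values show inhibition; negative values down to -100 show cell death.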 A number with no mark means an inactive call. Activity calls are given as the source filed them. The calls were made as follows: active = growth percent below 10; inactive = the rest.

Tested on: NCI-H322M lung
Assay: NCI-60 one-dose screen, 48 h (100 = growth as untreated, 0 = no growth, -100 = all killed)
Settings: 10 µM unless noted

Structure (SMILES)	growth
ON=C1CCCCCCCC1	96.4%
CCOC(=O)N(O)c1ccc(/C=C/c2ccccc2)cc1	79.6% and 76.4%
O=S(=O)(O)c1ccc(N=Nc2ccc(N=Nc3cccc4ccccc34)c(S(=O)(=O)O)c2)cc1	102%
COc1ccc(-c2nn3c(-c4cc(F)c(Cl)cc4Cl)nnc3s2)cc1	79.2%
CCc1c2c(nc3ccc(OCc4ccc(B5OC(C)(C)C(C)(C)O5)cc4)cc13)-c1cc3c(c(=O)n1C2)COC(=O)[C@]3(O)CC	6.44% (active)
O=C(O)c1ccccc1Cc1ccc(F)c2ccccc12	109% and 112%
CCCCC1COc2cccc3c2N1C=C/C3=C\C(=O)N(C)c1cccc(Cl)c1 (stereo not drawn)	110%
COc1ccc(/C=C2\COc3ccc(O)c(O)c3C2=O)c(OC)c1OC	56.2%
CC12OC(CC(O)C1O)n1c3ccccc3c3c4c(c5c6ccccc6n2c5c31)C(=O)N(CCN1CCOCC1)C4=O (stereo not drawn)	14.5%
COc1ccc(/C=N/C2=C(C#N)C(c3ccccc3)c3c(ccc4ccccc34)O2)cc1 (stereo not drawn)	40.9%
COc1ccc(-c2cc3cnc4ccccc4c3oc2=O)cc1	94.5%
O=C(/C=C/c1ccc(F)cc1)Nc1ncc(Cc2ccc(F)cc2)s1	41.4%
COc1cc(/C=C2\CCC/C(=C\c3cc(CN4CCCC4)c(O)c(OC)c3)C2=O)cc(CN2CCCC2)c1O	44.3%
CN(C)CCCn1c2c(c3ccc(N4CCNCC4)cc3c1=O)C(=O)c1ccccc1-2	13%
C=CCOc1ccc(/C=C2\SC(=S)N(CCc3ccc(O)cc3)C2=O)cc1	95.2%
CCOC(=O)C1=C(C)N=C2SC=C(c3ccc(F)cc3)N2[C@H]1c1cn(-c2ccccc2)nc1-c1ccc(Cl)cc1	88.6%
COc1ccc(/C=N/NC(=O)CN2CCN(c3cc4c(cc3F)c(=O)c(C(=O)O)cn4C3CC3)CC2)cc1O	102%
COc1cccc(C2C(C#N)=C(N)Oc3cc(OCCCCCC[P+](c4ccccc4)(c4ccccc4)c4ccccc4)ccc32)c1 (stereo not drawn)	6.6% (active)
Cc1nn(-c2nc(-c3cc4ccccc4oc3=O)cs2)c(C)c1N=Nc1ccccc1	97.3%

Structure (SMILES)	growth
Cn1cc2c(=O)nc3c(-c4nc5ccccc5[nH]4)n[nH]n3c2n1	91.8%
O=C1c2cccc3cccc(c23)C(=O)N1N1C(=O)c2cccc3c(N4CCNCC4)ccc(c23)C1=O	88.2%
Cc1nc2sc(C(=O)Nc3cccc4ncccc34)c(N)c2cc1C(C)O (stereo not drawn)	79.7%
CCOC(=O)c1nc2c3ccccc3cnn2c1C(=O)c1ccc(OC)cc1	101%
O=C1/C(=C/c2ccccc2[N+](=O)[O-])Cc2ccccc21	65.2% and 71.3%
COc1cc(/C=C2/C=C(c3ccc(C(C)(C)C)cc3)N(CCc3ccc(S(N)(=O)=O)cc3)C2=O)cc(OC)c1OC	81.2%
COC(=O)N/N=C/c1c[n+]([O-])c2ccccc2[n+]1[O-]	98.3%
Cc1nc(-n2[nH]c(=O)ccc2=O)sc1N=Nc1ccccc1	97.3%
CC1(Cc2ccccc2)CC2=C(C(=O)O1)C(c1ccccc1)NC(=O)N2 (stereo not drawn)	98.6%
Cc1ccc(/C=C/c2c(C(=O)/C=C/c3ccccc3)c(C)nc3ccccc23)cc1	46.8%
CC1=C2[C@@H](CC1)[C@]1(C)O[C@@](C3CC3)(C[C@H]1OC(=O)CO)[C@H]2OC(=O)/C=C/c1ccccc1	82.2%
COc1ccc(S(=O)(=O)Nc2cc(Sc3cccc4cccnc34)c(O)c3ccccc23)cc1	29.9%
CCN(CC)CCCN1C(=O)c2c(c(C)c3c(oc4cc(OC)ccc43)c2C)C1=O	94.2%
CN1Cn2c(ccc2C(F)(F)F)C(=O)CS1(=O)=O	104%
O=c1cc(N/N=C/c2ccc(F)cc2)c2cc(Cl)ccc2[nH]1	95.2%
Cc1cccc(-c2nnc(SCC(=O)Nc3ncc(Cc4ccccc4)s3)n2N2C(=O)CSC2=S)c1	40.1%
COc1ccc(/C(C)=C(\c2ccc(OCCN3CCCCCC3)cc2)c2ccc(OC(=O)C3CCCCC3)cc2)cc1	5.75% (active)
COc1ccc2c(c1)c(C(=O)c1nc(-c3cn(C)c4ccccc34)no1)cn2C	86.5%
CCOC(=O)c1nnn(Cc2cc(=O)oc3c2ccc2ccccc23)c1C	98%
